Experimental findings from PubChem BioAssay are described below.

Results filed as inconclusive are left out. Activity calls are given as the source filed them. Unless noted, the rule behind the calls is not given here.

Sequence of ATP-dependent translocase ABCB1 (Homo sapiens) (P08183 whole entry, looked up): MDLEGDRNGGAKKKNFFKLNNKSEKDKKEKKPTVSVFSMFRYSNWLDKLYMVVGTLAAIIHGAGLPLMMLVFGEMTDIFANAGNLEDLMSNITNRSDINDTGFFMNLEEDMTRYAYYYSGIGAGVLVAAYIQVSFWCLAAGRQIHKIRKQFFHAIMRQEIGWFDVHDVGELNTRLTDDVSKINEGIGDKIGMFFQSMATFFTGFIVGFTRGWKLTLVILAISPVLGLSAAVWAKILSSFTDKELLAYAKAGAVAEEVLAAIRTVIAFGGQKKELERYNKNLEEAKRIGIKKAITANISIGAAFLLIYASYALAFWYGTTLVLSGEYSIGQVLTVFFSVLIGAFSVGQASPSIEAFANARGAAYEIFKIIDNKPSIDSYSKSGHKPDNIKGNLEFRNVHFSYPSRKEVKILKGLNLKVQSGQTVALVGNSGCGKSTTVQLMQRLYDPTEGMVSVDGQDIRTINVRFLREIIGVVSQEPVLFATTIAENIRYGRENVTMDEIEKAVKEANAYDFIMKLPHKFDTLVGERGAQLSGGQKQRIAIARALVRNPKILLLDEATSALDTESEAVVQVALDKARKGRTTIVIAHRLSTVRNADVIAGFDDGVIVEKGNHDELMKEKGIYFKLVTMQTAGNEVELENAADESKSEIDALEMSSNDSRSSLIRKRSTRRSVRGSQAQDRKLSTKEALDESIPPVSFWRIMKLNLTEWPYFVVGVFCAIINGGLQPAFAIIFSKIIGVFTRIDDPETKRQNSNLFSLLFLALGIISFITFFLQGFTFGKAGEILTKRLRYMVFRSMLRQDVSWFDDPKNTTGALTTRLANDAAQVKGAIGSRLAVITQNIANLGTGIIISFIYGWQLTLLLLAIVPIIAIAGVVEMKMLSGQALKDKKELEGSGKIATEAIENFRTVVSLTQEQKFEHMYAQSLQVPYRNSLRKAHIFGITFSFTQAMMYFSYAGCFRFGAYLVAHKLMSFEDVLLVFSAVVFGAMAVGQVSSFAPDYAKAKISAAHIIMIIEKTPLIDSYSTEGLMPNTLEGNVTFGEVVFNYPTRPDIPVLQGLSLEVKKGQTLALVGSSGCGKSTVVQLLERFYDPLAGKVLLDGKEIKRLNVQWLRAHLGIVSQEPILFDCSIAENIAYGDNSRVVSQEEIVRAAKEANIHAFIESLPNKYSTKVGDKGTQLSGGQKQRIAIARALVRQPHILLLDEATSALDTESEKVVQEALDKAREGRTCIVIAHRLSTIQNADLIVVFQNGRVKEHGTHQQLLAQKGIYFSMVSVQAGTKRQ

The first assay concerns the target ATP-dependent translocase ABCB1 (Homo sapiens) (UniProt P08183). Nature of the assay: MDR1 (ABCB1) efflux transporter inhibition, cell-based (AID 377; in the data active = fluorescence slope change above about 50%). To be noted: MDR1-expressing cells, fluorescent substrate accumulation slope; active compounds read high; concentration not given here.
With `O=C(O)CCCC[C@@H]1SCC2NC(=O)NC21` (stereo not given in full), the fluorescence slope change was 79.8% (active).

Turning to `C=N[C@@H](C(=O)N[C@@H]1C(=O)C2[C@@H](C(=O)O)C(C)(C)S[C@@H]21)c1ccccc1` (stereo not given in full), the fluorescence slope change was 10.1% (inactive).

With `COc1ccc(C(=O)O[C@H]2CC[C@@]3(C)C4CCC5[C@]6(O)[C@@H](O)[C@H](O)[C@H]7[C@@H](CN8C[C@@H](C)CC[C@H]8[C@@]7(C)O)[C@@H]6C[C@@]53O[C@]42O)cc1OC` (stereo not given in full), the fluorescence slope change is 2.5% (inactive).

In the case of `CC[C@H]1OC(=O)[C@H](C)[C@@H](OC2CC(C)(OC)C(O)C(C)O2)[C@H](C)[C@@H](OC2OC(C)CC(N(C)C)C2O)[C@@H](C)C[C@](C)(O)[C@@H]2N[C@H](COCCOC)O[C@H]([C@H]2C)[C@]1(C)O` (stereo not given in full), the fluorescence slope change is 59.6% (active).

Take `CC(=O)S[C@@H]1CC2=CC(=O)CC[C@]2(C)[C@H]2CC[C@@]3(C)[C@@H](CC[C@]34CCC(=O)O4)[C@H]12`: the fluorescence slope change was 162% (active).

For `O=S(=O)(O)CCN1CCN(CCO)CC1`, the fluorescence slope change is 26.7% (inactive).

Take `CC1(C)S[C@@H]2[C@H](NC(=O)C(NC(=O)N3CCNC3=O)c3ccccc3)C(=O)N2[C@H]1C(=O)O` (stereo not given in full): the fluorescence slope change was 25.1% (inactive).

Tested on in a further assay: not listed separately
Put plainly: circadian clock period modulators, cell-based, LOPAC library, luminescence reporter (AID 2774).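 Note: values are relative to mean of DMSO wells on each plate.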 To be noted: circadian reporter cells, at 7 µM, actives lie on both sides.
As for `COc1cc2nc(N3CCN(C(=O)OCc4ccccc4)C(C(=O)NC(C)(C)C)C3)nc(N)c2cc1OC` (stereo not given), the period change is 0.085 h (inactive).

For `O=C(O)[C@@H]1C[C@H](C(=O)O)N1`, the period change was -0.02 h (inactive).

On to `Cc1ccc(OCC(O)C(C)NC(C)C)c2c1CCC2` (stereo not given), for which the period change is 0.02 h (inactive).

Consider `O=S(=O)(O)C1CCNCC1`, for which the period change is 0.07 h (inactive).

Consider `O=C(O)/C=C/C(O)c1ccc(Cl)cc1` (stereo not given), for which the period change was 0.15 h (inactive).

For the compound `NCCNC(=O)c1ncsc1-c1cccc(F)c1`, the period change is 0.08 h (inactive).

For the compound `CCCC(=O)NCCc1c2n(c3ccc(OC)cc13)Cc1ccccc1-2`, the period change is 0.125 h (inactive).

Turning to `CN1CCc2cc(O)c(O)cc2C(c2ccccc2)C1` (stereo not given), the period change is 0.07 h (inactive).

On to `CC(N)=NCCC[C@H](N)C(=O)O`, for which the period change was 0.025 h (inactive).

On to `N#C/C(=C\c1c[nH]c2ccccc12)C(=O)c1ccc(O)c(O)c1`, for which the period change is 0.275 h (inactive).

As for `Ic1ccc(N2CCN(Cc3c[nH]c4ncccc34)CC2)cc1`, the period change is 0.1 h (inactive).

For `N[C@H](CCC(=O)NCS(=O)(=O)O)C(=O)O`, the period change was 0.005 h (inactive).

Take `COc1cc(OC)cc(C(CNc2ncnc3c2ncn3[C@@H]2O[C@H](CO)[C@H](O)C2O)c2ccccc2C)c1` (stereo not given in full): the period change is -0.11 h (inactive).

Consider `CCn1c(=O)c2[nH]c(-c3ccccc3)nc2n(CC)c1=O`, for which the period change was -0.165 h (inactive).

With `C[C@@H](Oc1ccc(Oc2cnc3ccc(Cl)cc3n2)cc1)C(=O)O`, the period change is -0.01 h (inactive).

Regarding `CCCCN1CCC(n2c(=O)[nH]c3ccccc32)CC1`, the period change is -0.16 h (inactive).

Turning to `CCCCCCCCCCCCCCCCCCNC(=O)OCC(COP(=O)([O-])OCC[n+]1ccsc1)OC` (stereo not given), the period change is -0.05 h (inactive).

On to `CC(C)CN(C)c1nc(N)c(C(=O)N=C(N)N)nc1Cl`, for which the period change is 0 h (inactive).

As to `O=C(O)[C@@H]1C[C@@H](C(=O)O)N1`, the period change is -0.1 h (inactive).

On to `CC(C)[C@@H](CO)Nc1nc(Nc2cccc(Cl)c2)c2ncn(C(C)C)c2n1`, for which the period change is -0.115 h (inactive).

For the compound `COc1cc2c(cc1OC)[C@@H](c1ccccc1)CN(C)CC2`, the period change is 0 h (inactive).

As to `C[N+](C)(CCCCCC[N+](C)(C)CCCN1C(=O)c2cccc3cccc(c23)C1=O)CCCN1C(=O)c2cccc3cccc(c23)C1=O`, the period change is -0.055 h (inactive).

On to `CC(=O)NCCc1ccc(O)c(O)c1`, for which the period change was -0.045 h (inactive).

Consider `CC(COc1ccc(/C=C/c2ccccc2)cc1)[N+](C)(C)C` (stereo not given), for which the period change is -0.13 h (inactive).

On to `Cc1ccccc1CNc1ncnc2c1ncn2C1OC(CO)C(O)C1O` (stereo not given), for which the period change was -0.235 h (inactive).

Consider `CNCC[C@@H](Oc1ccc(C(F)(F)F)cc1)c1ccccc1`, for which the period change is 0.13 h (inactive).

For the compound `OC[C@H]1O[C@@H](n2cnc3c(N[C@H]4CC5CCC4C5)ncnc32)[C@H](O)[C@@H]1O` (stereo not given in full), the period change was -0.33 h (inactive).

On to `COc1ccccc1N1CCN(CCCCNS(=O)(=O)c2cccc3c(N(C)C)cccc23)CC1`, for which the period change was 0.125 h (inactive).

As for `Cc1ccc(C(=O)O[C@H](C(=O)O)[C@H](OC(=O)c2ccc(C)cc2)C(=O)O)cc1` (tested in a mixture with another compound), the period change was -0.105 h (inactive).

Take `CCCn1c(=O)c2[nH]c(-c3ccc(OCC(=O)NCCN)cc3)nc2n(CCC)c1=O`: the period change is -0.09 h (inactive).

Consider `COc1ccccc1N1CCN(CCN(C(=O)c2ccc(I)cc2)c2ccccn2)CC1`, for which the period change was 0.08 h (inactive).

Consider `Cc1ccccc1N1CCN(S(=O)(=O)C[C@]23CCC(CC2NC(=O)[C@@H](N)CCS(C)(=O)=O)C3(C)C)CC1` (stereo not given in full), for which the period change is -0.06 h (inactive).

For the compound `CC1(NCC(O)COc2cccc3[nH]ccc23)CCC(C(C)(C)NC(=O)CBr)CC1` (stereo not given), the period change is -0.095 h (inactive).
